Screening data from PubChem BioAssay.
An excerpt weighted towards active compounds, which were near 1.6% of everything screened.
p53ts 39C tox = cytotoxicity in p53ts cells at nonpermissive temperature; actives 1.5% (n = 130,000); H1299-p53A138V viability at 39C, ATP luminescence, 24 h; Potency, µM (doses to about 46.1 µM), usual class: cytotoxic; note: nearly all actives have a fitted effect of over 55% in size
Imprint erasure = inducers of genomic imprint erasure in mouse ES cells; actives 0.02% (n = 110,000); Potency, µM (series often up to 60.7 µM), usual class: activators; mouse ES Peg3-LacZ reporter, beta-gal luminescence, 40 h
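Each well holds 300 Peg3LacZ-Neo (maternal) female ES cells incubated 40 h at 37C, 5% CO2. LacZ is measured by BetaGlo luminescence, with AC50 and maximum efficacy derived from dose-response curves.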
IkB signaling = IkB pathway inhibition in ABC-DLBCL cells; ABC-DLBCL IkBa-CBG/CBR dual luciferase ratio, 4 h; response scale: scaled: untreated 0%, proteasome inhibitor 100%; Potency, µM (doses to about 57.1 µM); actives 0.04% (n = 110,000); active = well fitted curve in the direction sought with a large enough effect in the signal ratio, not every such curve was filed as active; inconclusive = small, poorly fitted or top-dose-only effect, or a change in a side signal; the % refers to the signal ratio;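 note: the direction sought is a rising ratio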
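In this assay, an IκBα–CBG68 fusion accumulates when IKK-driven degradation is blocked; native CBR normalizes for cell number. OCI-Ly3 cells were treated 4 h with compound and doxycycline, then green and red light read after Chroma-Glo addition.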
p53ts 32C tox = p53ts cell cytotoxicity, permissive temperature. H1299-p53A138V at 32C, ATP luminescence viability, 24 h. Potency, µM (highest dose often 46.1 µM), actives largely listed as cytotoxic. actives 0.93% (n = 130,000). AID 924; note: nearly all actives have a fitted effect of over 55% in size
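Viability by ATPlite luminescence after 24 h compound treatment (up to 46 uM) at the permissive 32C. Cells are H1299 carrying p53 A138V. Scale runs from DMSO basal to 100 uM tamoxifen as full kill; AC50 from Hill fits.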
Of the large screens only hits and unclear results are named; the others gave an inactive call. Unless noted, calls come from the whole dose curve; as a rule, active = well fitted curve in the direction sought with a large enough effect; inconclusive = small, poorly fitted or top-dose-only effect, or another doubt; inactive = no such curve, though single readings can be large; an effect the other way counts as inactive or inconclusive.

Fc1ccc(F)c(Nc2c3c(nc4ccc(Cl)cc24)CCC3)c1	IkB signaling inconclusive
O=C(N/N=C/c1ccccc1O)c1cc(-c2ccccc2)n[nH]1	p53ts 39C tox 16µM (no result: Imprint erasure, IkB signaling)
CC[C@@H](C)[C@H]1O[C@]2(CC[C@@H]1C)C[C@@H]1C[C@H](C/C=C(/C)[C@H](O[C@@H]3C[C@H](OC)[C@H](O[C@@H]4C[C@H](OC)[C@@H](O)[C@H](C)O4)[C@H](C)O3)[C@@H](C)/C=C\C=C3CO[C@@H]4[C@H](O)C(C)=C[C@@H](C(=O)O1)[C@]34O)O2 (tested in a mixture with another compound)	p53ts 39C tox 13µM, IkB signaling inconclusive, p53ts 32C tox 13µM
Cc1c(Cl)cccc1NC(=O)c1ccc2c(c1)nnn2C1CCCC1	none
Nn1c(COc2ccccc2)nnc1SC(F)F	Imprint erasure 4µM
Oc1c([C@H](Nc2ccccn2)c2ccccc2)ccc2cccnc12	p53ts 39C tox inconclusive
COc1ccccc1CNC(=O)CCn1nc(C)c2c(C)n(-c3ccccc3)nc2c1=O	none
